Laboratory results: PubChem BioAssay AID485314 (National Center for Advancing Translational Sciences (NCATS), 2010)
Where “and” joins values, the source holds several entries; their conditions need not be identical. Identical values can stand only once. Hit rate of the full screen: of about 340,000 compounds, about 4,500 (1.3%) were called active. About 5% were inconclusive and are not listed. Calls follow the shape of the dose curve; as a rule, active = well fitted inhibition curve with a large enough effect; inconclusive = small, poorly fitted or top-dose-only effect, or another doubt; inactive = no such curve, though single readings can be large or run the other way. For the sample, actives were picked, then their nearest neighbours and some compounds at random.

Biological target: DNA polymerase beta (Homo sapiens) (UniProt P06746)
Experiment: qHTS Assay for Inhibitors of DNA Polymerase Beta
Conditions: Pol beta primer extension/strand displacement, fluorescence kinetic; series mostly up to 114 µM; activity change, negative = inhibition: at the top concentration
In short: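 Reaction started by 50 nM substrate onto compound-treated Pol beta (10 nM, 15 min preincubation, room temperature); plates read at 0 min and 10 min. Normalized concentration-effect data fitted by four-parameter Hill equation.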
% is scaled to controls: 0 for no effect and ±100 for the full control effect; potency is read from the fitted curve at half-maximal effect.

Activity change, negative = inhibition, inactive:
Cc1ccccc1-c1nnc(SCC(=O)NCc2ccc3c(c2)OCO3)n1C 25%
Cc1c(NC(=O)C(C)(C)C)cccc1-c1nc2ccccc2s1 -25.5%
CCOc1cccc(CC(=O)N2CCc3c([nH]c4ccccc34)C2c2ccc(OC)cc2)c1OCC (centres undefined) -16.3%
Cc1ccc(-n2ncc3c(=O)n(-c4ccc(C)c(C)c4)c(-c4ccco4)nc32)cc1 -0.115%
S=C(NCc1ccc2c(c1)OCO2)NCc1ccco1 1.93%
CCOC(=O)Cc1csc(SCc2cc(=O)oc3cc(O)ccc23)n1 31.2%
CC(=O)c1cccc(Nc2ccc3cc(S(=O)(=O)N4CCC(C)CC4)ccc3n2)c1 -0.0137%
CCOC(=O)c1ccc(NC(=O)Cn2c(=O)cc(C)c3c(C)nn(-c4cccc(F)c4)c32)cc1 9.23%
CCC(C)NC(=O)C1c2ccccc2Oc2ccccc21 (centres undefined) -7.44%
O=C(COC(=O)CNC(=O)c1ccco1)Nc1ccc(F)cc1 3.11%
COc1ccccc1NC(=O)C1=C(C)Nc2nc(SCC(=O)c3ccc(C)cc3)nn2C1c1ccccc1C (centres undefined) -15.8%
CC1Cc2cc(S(=O)(=O)CCC(=O)NCc3ccc(Cl)cc3)ccc2N1C(=O)C1CC1 (centres undefined) -0.0771%
COc1ccc(OC(C)C(=O)NCCc2nc3ccccc3[nH]2)cc1 (centres undefined) 3.64%
Cc1ccc(C(=O)NNC(=O)c2cccs2)cc1 23.2%
COc1cccc(C(c2c(O)cc(C)n(Cc3ccco3)c2=O)N2CCN(c3ccccc3)CC2)c1 (centres undefined) 1.76%
CCOC(=O)c1c(NC(=O)Cc2coc3ccc(CC)cc23)sc2c1CCC2 18.5%
Cc1ccccc1NC(=O)Cn1cc(C(=O)c2cccs2)c2ccccc21 -21.9%
COc1ccc(-c2nc3sc(CCNC(=O)C(C)(C)C)c(C)n3n2)cc1 13.6%
COc1ccc(-n2c(C)nc3c(cnn3-c3ccc(F)cc3)c2=O)cc1 42.6%
Cc1cc(C)n2nc(SCC(=O)NC(=O)NCc3ccco3)nc2n1 -25.1%
Cc1nc2sc(C)c(C)n2c(=O)c1S(=O)(=O)NCCc1ccc(Cl)cc1 -2.13%
COc1cc(NC(=O)CN2CCN(S(=O)(=O)c3ccc(Br)cc3)CC2)cc(OC)c1 2.24%
Cc1nn(CC(=O)O)c(=O)c2cc3cc(F)ccc3n12 16.8%
Cc1cccc(NC(=O)CN(c2ccc(C(C)C)cc2)S(=O)(=O)c2c(C)nn(C)c2C)c1C 36.1%
CCn1cc2nc(SCc3ccccc3Cl)n(CCc3ccccc3)c(=O)c2n1 1.98%
Cc1cccc(C2CC(=O)Oc3c2c(=O)n(C)c2ccccc32)c1 (centres undefined) 0.545%
Cc1c(Cl)cccc1NC(=O)c1noc2c1CCCC2 2.6%
O=C(Nc1ccccc1)/C(=C\c1ccco1)NC(=O)c1ccco1 -1.05%
COc1ccc(CNC(=O)CSCc2nc(-c3ccccc3F)oc2C)cc1 0.319%
Cc1ccc2cccc(NC(=O)C(C)Oc3ccc(C)c(C)c3)c2n1 (centres undefined) 14.5%
COc1ccc(C(=O)Nc2cc(C)ccc2NC(=O)COc2ccccc2)cc1 1.19%
CCSc1nnc(NC(=O)c2cc(=O)c3cc(C)c(C)cc3o2)s1 -16.3%
CCCN(CCC)C(=O)C1CCCN(c2ncnc3c2nc2n3CCCCC2)C1 (centres undefined) 14.9%
O=C(Nc1ccc(C(=O)N2CCCCC2)cc1)c1cccc([N+](=O)[O-])c1 42.3%
Cc1ccc(S(=O)(=O)N2CCCc3cc(NS(=O)(=O)c4cc(C)ccc4C)ccc32)cc1 8.08%
O=C(NCCN1C(=O)S/C(=C\c2cccnc2)C1=O)c1cccc(OC(F)F)c1 21.8%
Cc1cc(=O)n2[nH]c(-c3cccc(Cl)c3)cc2n1 -0.142%
COc1ccc(NC(=O)COCc2cc(-c3ccco3)on2)cc1 40.1%
Cc1ccc(C)c(N2CCN(C(=O)Cn3nc(C)c4sc5ccccc5c4c3=O)CC2)c1 4.61%
COc1ccc(C(=O)CCC(=O)Nc2ccc(Cl)cc2)cc1 -4.79%
Cc1sc(C2C(C#N)=C(N)N(c3cccc(Cl)c3)C3=C2C(=O)CCC3)cc1CN1CCOCC1 (centres undefined) 16.6%
COC(=O)c1ccc(NC(=O)CSc2n[nH]c(-c3ccccc3)n2)cc1 -20%
O=C(NCCSc1ccccc1)c1ccco1 6.21%
CSc1ccc(CCNC(=O)c2cnn(-c3ccccc3)c2-n2cccc2)cc1 -27.9%

Potency, active:
CC(C)c1ccc2c(c1)c(SC(C)(C)C)c(CC(C)(C)C(=O)O)n2Cc1ccc(Cl)cc1 50.1 µM and 31.6 µM
Cc1ccc(SCC(=O)NC(=O)NCc2ccco2)c(C)c1 25.1 µM
Cc1ccc(/C=C(\C#N)C(=O)Nc2cccc3ncccc23)o1 3.16 µM
Cc1nnc(SCC2=C(C(=O)O)N3C(=O)C(NC(=O)Cn4nc(C)c(Cl)c4C)C3SC2)s1 (centres undefined) 39.8 µM
COc1ccc(Cl)cc1NC(=O)CCS(=O)(=O)c1ccc(Br)cc1 3.16 µM
Fc1ccc(-c2ccc(-c3nn4c(-c5ccco5)nnc4s3)o2)cc1 44.7 µM
CC(=O)NC1C(Oc2ccc(C=O)cc2)OC(COC(C)=O)C(OC(C)=O)C1OC(C)=O (centres undefined) 39.8 µM
O=C(CSc1ccc(-c2ccco2)nn1)NCc1ccc2c(c1)OCO2 15.8 µM
Cc1ccc(N2NC(=O)/C(=C/C=C/c3ccco3)C2=O)cc1C 35.5 µM
COCCCNc1nc2c(-c3cccc(C)c3)nnn2c2ccc(Cl)cc12 35.5 µM
